Inconclusive results are not listed. The source made the active and inactive calls. The call rests on the fitted dose curve; in most records, active means well fitted inhibition curve with a large enough effect; inconclusive means small, poorly fitted or top-dose-only effect; inactive means no such curve, though single readings can be large or run the other way.
Potency means the concentration at half of the fitted maximal effect.

Rap guanine nucleotide exchange factor 3 (Homo sapiens), sequence (O95398 whole entry, looked up): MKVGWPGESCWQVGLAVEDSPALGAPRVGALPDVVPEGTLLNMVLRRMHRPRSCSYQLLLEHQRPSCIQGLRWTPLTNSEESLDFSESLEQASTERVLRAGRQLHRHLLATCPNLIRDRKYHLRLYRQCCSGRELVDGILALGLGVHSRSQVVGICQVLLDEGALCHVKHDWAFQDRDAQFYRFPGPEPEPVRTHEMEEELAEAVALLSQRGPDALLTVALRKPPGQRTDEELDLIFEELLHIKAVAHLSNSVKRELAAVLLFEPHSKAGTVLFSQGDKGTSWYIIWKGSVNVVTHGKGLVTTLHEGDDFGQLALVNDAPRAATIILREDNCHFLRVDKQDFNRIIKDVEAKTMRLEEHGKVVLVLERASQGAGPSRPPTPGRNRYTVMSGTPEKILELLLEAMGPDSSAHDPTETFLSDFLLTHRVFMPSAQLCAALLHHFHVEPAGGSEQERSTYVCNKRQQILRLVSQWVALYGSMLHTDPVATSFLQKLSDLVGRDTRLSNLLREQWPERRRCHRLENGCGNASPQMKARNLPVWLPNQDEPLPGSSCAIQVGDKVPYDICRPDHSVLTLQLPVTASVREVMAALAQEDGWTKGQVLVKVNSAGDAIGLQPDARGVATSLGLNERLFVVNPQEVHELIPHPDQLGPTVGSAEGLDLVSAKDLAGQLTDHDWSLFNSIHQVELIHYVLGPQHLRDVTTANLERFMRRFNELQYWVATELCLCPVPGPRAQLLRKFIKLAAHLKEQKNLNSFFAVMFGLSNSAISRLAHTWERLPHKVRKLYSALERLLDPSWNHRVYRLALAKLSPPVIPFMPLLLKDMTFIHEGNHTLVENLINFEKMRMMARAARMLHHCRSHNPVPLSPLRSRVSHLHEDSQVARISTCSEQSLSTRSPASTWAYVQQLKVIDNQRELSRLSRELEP

One test deals with Rap guanine nucleotide exchange factor 4 (Homo sapiens) (UniProt Q8WZA2). As to the kind of experiment: Confirmatory qHTS for antagonist of cAMP-regulated guanine nucleotide exchange factor 4 (EPAC2) (AID 1645885). Further: nearly all actives have a fitted effect of over 25% in size. On activity change, negative = inhibition: on the % scale 0 is the no-effect control and ±100 the full control effect. The following applies: EPAC2 Rap1B-BODIPY-GDP exchange fluorescence, biochemical; series mostly up to 12.7 µM; activity change, negative = inhibition: at the top concentration. (qHTS replaces the single test concentration by a dilution series.)
Rap guanine nucleotide exchange factor 4 (Homo sapiens), sequence (Q8WZA2 whole entry, looked up): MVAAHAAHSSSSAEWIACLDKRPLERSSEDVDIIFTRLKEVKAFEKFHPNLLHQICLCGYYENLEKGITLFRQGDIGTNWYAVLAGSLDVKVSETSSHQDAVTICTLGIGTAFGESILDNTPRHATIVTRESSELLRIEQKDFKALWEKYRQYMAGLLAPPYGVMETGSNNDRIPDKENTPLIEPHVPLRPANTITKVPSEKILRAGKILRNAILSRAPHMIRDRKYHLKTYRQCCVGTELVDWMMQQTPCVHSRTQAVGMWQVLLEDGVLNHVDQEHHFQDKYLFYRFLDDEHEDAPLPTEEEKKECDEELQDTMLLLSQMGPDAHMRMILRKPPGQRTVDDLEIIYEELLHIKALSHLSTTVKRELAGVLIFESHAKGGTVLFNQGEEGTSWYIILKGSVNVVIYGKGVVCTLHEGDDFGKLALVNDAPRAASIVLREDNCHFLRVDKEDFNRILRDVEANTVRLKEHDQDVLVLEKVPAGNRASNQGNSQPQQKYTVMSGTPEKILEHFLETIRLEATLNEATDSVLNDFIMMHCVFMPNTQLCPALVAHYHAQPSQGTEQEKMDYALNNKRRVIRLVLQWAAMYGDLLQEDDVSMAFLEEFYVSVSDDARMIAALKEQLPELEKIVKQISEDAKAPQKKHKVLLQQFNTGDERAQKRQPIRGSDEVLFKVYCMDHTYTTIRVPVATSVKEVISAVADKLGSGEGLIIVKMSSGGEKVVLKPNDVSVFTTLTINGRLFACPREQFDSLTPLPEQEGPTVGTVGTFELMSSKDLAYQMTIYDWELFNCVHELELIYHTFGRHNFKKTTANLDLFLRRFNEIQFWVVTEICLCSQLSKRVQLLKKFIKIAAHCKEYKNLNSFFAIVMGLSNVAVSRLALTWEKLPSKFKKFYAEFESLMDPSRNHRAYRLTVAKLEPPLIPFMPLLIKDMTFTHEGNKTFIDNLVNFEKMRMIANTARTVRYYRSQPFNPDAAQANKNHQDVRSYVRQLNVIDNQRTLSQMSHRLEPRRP
Regarding `O=C(N/N=C/c1ccc(OC(=O)c2ccccc2Cl)cc1)c1cc(O)cc(O)c1`, the call was inactive.

As to `CC(NC1=CC(=O)c2cccnc2C1=O)C(O)c1ccccc1` (centres undefined), the “activity change, negative = inhibition” value is -11.2% [at 114 µM] (inactive).

Consider `Cc1ccnc(NCc2cccc3ccccc23)c1`, for which the “activity change, negative = inhibition” value is 23.7% [at 114 µM] (inactive). Still for that read-out and setting: the figure for `O=C(NCc1ccc(OC(F)(F)F)cc1)c1cccc2c1C(=O)c1ccc(N3CCCC3)cc1S2(=O)=O` is -1.35% (inactive).

For `COCCn1c(-c2ccc(OC)cc2)c(-c2ccc(OC)cc2)oc1=O`, the “activity change, negative = inhibition” value was 56.6% [at 114 µM] (inactive).

With `COc1ccc2sc(N(Cc3cccnc3)C(=O)c3ccco3)nc2c1`, the “activity change, negative = inhibition” value is 22.9% (inactive).

In the case of `O=c1oc2c(O)cccc2cc1-c1nc2ccccc2[nH]1`, the “activity change, negative = inhibition” value is 28% (inactive).

On to `COc1cccc(C2=NN(C(=O)c3ccco3)C(c3ccco3)C2)c1` (centres undefined), for which the “outcome” value was “inactive; activator; fitted 37.933 uM”. Still for that read-out and setting: the entry for `OCc1ccc(-c2ccccc2)c(-c2ccccc2)c1` is “inactive; activator; fitted 37.933 uM”. Regarding `O=C(CC1Sc2ccccc2NC1=O)OCc1cc(=O)oc2cc(O)ccc12` (centres undefined), the “activity change, negative = inhibition” value was 23.7% [at 114 µM] (inactive).

As for `COc1cccc(CNc2cccc3cccnc23)c1O`, the “activity change, negative = inhibition” value was 21.2% [at 114 µM] (inactive). The same measure, in the same setting: then `CN1/C(=C\C=C2/C(=O)Oc3ccccc3C2=O)C(C)(C)c2ccccc21`, with 33.5% (inactive). In the case of `Nc1ccc(CSc2ccc(Cl)cc2)c(Cl)c1`, the Potency was 21.3 µM (active). On to `O=S(=O)(c1ccccc1)c1nc(Nc2cccc(O)c2)sc1Cl`, for which the “activity change, negative = inhibition” value was 94.3% [at 114 µM] (inactive). On to `COc1ccccc1Oc1nc(-c2cccnc2)nc2ccccc12`, for which the Potency was 67.5 µM (active). The same measure, in the same setting: the figure for `Oc1ccc(Br)cc1CNc1cccc2cccnc12` is 33.8 µM (active).

On to `COC(=O)c1ccc(COc2ccc(/C=C(\C#N)c3nc4ccccc4[nH]3)cc2OC)o1`, for which the “activity change, negative = inhibition” value was 47.3% [at 114 µM] (inactive). The same measure, in the same setting: the figure for `COc1cccc(Cn2c(=O)c3ccccc3n3nc(C)cc23)c1` is 29% [at 114 µM] (inactive); for `CC1CCCN(C(=O)c2ccc(-c3ccccc3Cl)o2)C1` (centres undefined) it is 14% [at 114 µM] (inactive); for `Cc1cc2ccccn2c1C(=O)c1ccccc1Br` it is 30.2% [at 114 µM] (inactive). On the same count and under the same terms, then `O/N=C(/c1ccc(F)cc1)C1CC1c1c(F)cccc1Cl` (centres undefined), with -66.3% [at 114 µM] (inactive).

A further test concerns the target Rap guanine nucleotide exchange factor 3 (Homo sapiens) (UniProt O95398). As to the kind of experiment: Counterscreen qHTS for antagonist of cAMP-regulated guanine nucleotide exchange factor 3 (EPAC1) (AID 1645888).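 On activity change, negative = inhibition: fluorescence loss as bound BODIPY-GDP is released from Rap1B; % of control where 0% means no effect.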 The following applies: Rap1B-BODIPY-GDP nucleotide exchange, fluorescence; series mostly up to 154 µM; activity change, negative = inhibition: at the top concentration. The method in brief: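 Measured: fluorescence of BODIPY-GDP bound to Rap1B, which falls as exchange proceeds. Conditions include 50 uM competing GDP, 5 and 30 min reads, and a later cAMP challenge for antagonist detection.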
A general note: The purpose of a counterscreen is to sort out artefacts and off-target activity.
`COc1ccc(-c2nc3ccccc3nc2-c2ccccc2)cc1OC`: the “activity change, negative = inhibition” value was 3.09% (inactive). Still for that read-out and setting: the figure for `Cc1c(CCC(=O)O)c(=O)oc2c(C)c3occ(-c4ccc(Br)cc4)c3cc12` is -5.48% (inactive); for `COc1ccc(O)c(C(c2c(C)[nH][nH]c2=O)c2c(C)[nH][nH]c2=O)c1` it is 33.4% (inactive).

Regarding `Oc1ccc(Cl)cc1CNc1cccc2cccnc12`, the “activity change, negative = inhibition” value is 11.2% (inactive). Same read-out and setting: then `CN1c2ccsc2/C(=N/Nc2ccccc2)CS1(=O)=O`, with -21% (inactive); and `Cn1cc(-c2cnc3c(NC=O)cc(-c4cccc(C(F)(F)F)c4)cn23)cn1`, with -21.7% (inactive). On the same count and under the same terms, the figure for `COC(=O)C(C)Sc1nc2ccsc2c(=O)n1Cc1ccccc1` (centres undefined) is -15.9% (inactive); for `O=C(c1cc(Cl)ccc1Cl)N1CCc2ccccc21` it is 5.29% (inactive); for `O=S(=O)(c1ccc2[nH]c3c(c2c1)CCCC3)N1CCCCC1` it is 0.728% (inactive). `S=C(Nc1ccc2nsnc2c1)NC1CCCCC1`: the “activity change, negative = inhibition” value is 25.9% (inactive).

Consider `O=c1cc(Cl)c(-c2ccccc2)nn1Cc1ccc(Cl)cc1`, for which the “activity change, negative = inhibition” value is -3.18% (inactive).

On to `CCOC(=O)C1CN(S(=O)(=O)c2ccc(C)cc2)c2ccccc2O1` (centres undefined), for which the “activity change, negative = inhibition” value is 18.3% (inactive). Take `CC1CCN(c2ccc3c(c2)S(=O)(=O)c2cccc(C(=O)NC[C@@H]4CCCO4)c2C3=O)CC1`: the “activity change, negative = inhibition” value is -5.04% (inactive). On the same count and under the same terms, then `O=C(N/N=C/c1ccc(OC(=O)c2ccccc2Cl)cc1)c1cc(O)cc(O)c1`, with 14.9% (inactive). The same measure, in the same setting: then `CC(NC1=CC(=O)c2cccnc2C1=O)C(O)c1ccccc1` (centres undefined), with 20% (inactive). As for `CCN(CC)C1=CC2=CC(=C(C#N)C#N)CCC2CC1` (centres undefined), the “activity change, negative = inhibition” value was 430% (inactive).

Take `Cc1ccnc(NCc2cccc3ccccc23)c1`: the “activity change, negative = inhibition” value was 7.8% (inactive). The same measure, in the same setting: the figure for `COCCn1c(-c2ccc(OC)cc2)c(-c2ccc(OC)cc2)oc1=O` is 5.41% (inactive); for `O=c1oc2c(O)cccc2cc1-c1nc2ccccc2[nH]1` it is -8.32% [at 30.8 µM] (inactive).

For the compound `COc1cccc(C2=NN(C(=O)c3ccco3)C(c3ccco3)C2)c1` (centres undefined), the “activity change, negative = inhibition” value was 16.9% (inactive). The same measure, in the same setting: then `OCc1ccc(-c2ccccc2)c(-c2ccccc2)c1`, with -10.5% (inactive); and `COc1cccc(CNc2cccc3cccnc23)c1O`, with 23.6% (inactive); and `Nc1ccc(CSc2ccc(Cl)cc2)c(Cl)c1`, with 17.5% (inactive).

In the case of `O=S(=O)(c1ccccc1)c1nc(Nc2cccc(O)c2)sc1Cl`, the “activity change, negative = inhibition” value was 5.95% (inactive).

Regarding `COc1ccccc1Oc1nc(-c2cccnc2)nc2ccccc12`, the “activity change, negative = inhibition” value was 11.9% (inactive). Still for that read-out and setting: the figure for `Oc1ccc(Br)cc1CNc1cccc2cccnc12` is -5.73% (inactive); for `COC(=O)c1ccc(COc2ccc(/C=C(\C#N)c3nc4ccccc4[nH]3)cc2OC)o1` it is 4.14% (inactive); for `O=C(COc1ccc(Cl)cc1Cl)NNC(=S)NCc1ccco1` it is -4.61% (inactive). Same read-out and setting: the figure for `COc1cccc(Cn2c(=O)c3ccccc3n3nc(C)cc23)c1` is 48.4% (inactive). Consider `CC(=O)OCCn1c2nc(=O)[nH]c(=O)c-2nc2cc(C)c(C)cc21`, for which the Potency is 100 µM (active). As for `CC1CCCN(C(=O)c2ccc(-c3ccccc3Cl)o2)C1` (centres undefined), the “activity change, negative = inhibition” value was 3.93% (inactive). With `Cc1cc2ccccn2c1C(=O)c1ccccc1Br`, the “activity change, negative = inhibition” value was 35.8% (inactive).

In the case of `O/N=C(/c1ccc(F)cc1)C1CC1c1c(F)cccc1Cl` (centres undefined), the “activity change, negative = inhibition” value is -27.6% (inactive).

For the origin of these results see PubChem BioAssay (NCATS).
